Assay outcomes: PubChem, several laboratories
In the library only some 3.5% were active in any assay of this set; here they are far more common.
BoNT-F LC inh: blocks Botulinum neurotoxin F light chain protease; Multiplex microsphere protease cleavage assay, flow cytometry; inhibition, % at 10 µM; 360,000 compounds, 0.22% hits; AID 588497; in the data active = inhibition above about 35%, passing the limit was not always enough; inconclusive = no clear call, values can overlap the other calls
Vc quorum ag: induces V. cholerae light production without autoinducers; V. cholerae BH1578 lux reporter, luminescence, 6 h; 350,000 compounds, 0.16% hits; activation, % at 18.7 µM; in the data active = activation mostly above about 9.7%, no sharp cut-off; inconclusive = no clear call, values can overlap the other calls; inactive = mostly below about 3.7%
BoNT A protease: blocks Botulinum neurotoxin A light chain protease; 360,000 compounds, 0.17% hits; AID 588499; inhibition, % at 10 µM; multiplex microsphere protease substrate cleavage, flow cytometry
Anthrax LF inh2: blocks Bacillus anthracis lethal factor protease | 360,000 compounds, 0.12% hits | multiplex microsphere protease cleavage assay, LF | inhibition, % at 10 µM | P15917 | AID 588501
Autofluor counter: counter-screen for toxin protease inhibitors: compound fluorescence. compound autofluorescence counterscreen, microsphere flow cytometry; hits give high values. fluorescence intensity (no concentration beside the values). 360,000 compounds, 3.1% hits. AID 624483; in the data active = fluorescence intensity above about 16000; inconclusive = no clear call, values can overlap the other calls
Large screens that a line does not name were inactive. Rule as the data show it, unless noted: active = inhibition above about 30%; inconclusive = no clear call, values can overlap the other calls; inactive = below that.

Cc1ccc(C)c(N2N=C(C(=O)OCC(=O)N(C)c3ccccc3)CCC2=O)c1	none (no result: BoNT-F LC inh, BoNT A protease, Anthrax LF inh2, Autofluor counter)
O=C(c1sc2ccccc2c1Cl)N(Cc1ccco1)C1CCS(=O)(=O)C1 (stereo unspecified)	BoNT A protease inconclusive, Autofluor counter 23946
COc1ccc2nc(NC(=O)CSc3n[nH]c(N)n3)sc2c1	BoNT-F LC inh inconclusive, Autofluor counter inconclusive
Cc1cc(C)nc(SCC(=O)Nc2ccc(S(=O)(=O)N3CCCCC3)cc2)n1	Autofluor counter 16364
COc1ccc(N2CCN(C(=O)Cc3ccc(-n4c(=O)[nH]c5ccccc5c4=O)cc3)CC2)cc1	none
Cc1ccc2c(c1)N(CCC(=O)N1CCC3(CC1)OCCO3)C(=O)CO2	Autofluor counter 22602
CC(=O)Nc1nonc1-c1nc2ccccc2n1Cc1nnc(C)o1	Autofluor counter 22950
COc1cc(C2N3CC4(C)CN2CC(C)(C3)C4)ccc1O (stereo unspecified)	none
Cc1cc(C)c(C(=O)N2CCCC(N3CCN(c4ccc(F)cc4)CC3)C2)o1 (stereo unspecified)	none
COc1ccc(S(=O)(=O)NCCN2CCNC2=O)cc1OC	none (no result: BoNT-F LC inh, BoNT A protease, Anthrax LF inh2, Autofluor counter)
CCCCN(C(=O)c1ccccc1OCc1ccc(F)cc1)c1c(N)n(CC(C)C)c(=O)[nH]c1=O	none
CCN(CC)CCCn1c(=S)[nH]c2cc(OC)c(OC)cc2c1=O	BoNT A protease inconclusive, Autofluor counter 22782
O=C(CSc1ccccc1F)NC(=O)c1ccccc1Br	none
CS(=O)(=O)N(Cc1ccccc1)c1ccc(C(=O)NCc2cccnc2)cc1	none
Cc1cc2oc(=O)cc(Cn3ccnc3)c2cc1C	Autofluor counter 16965
O=[N+]([O-])c1cccc(-c2ccc3nnc(SCc4cccnc4)n3n2)c1	none
O=C(Cn1cc(C(F)(F)F)cc(Cl)c1=O)NC1CCS(=O)(=O)C1 (stereo unspecified)	none
O=C(CN1CCN(Cc2ccccc2Cl)CC1)N/N=C/c1cccs1	BoNT-F LC inh inconclusive
C=CCSc1nc2c(c(=O)[nH]c(=O)n2C)n1Cc1ccc(C)cc1	none
CC1(C)C(=O)OC(C(=O)c2ccccc2)C(C)(C)C1=O (stereo unspecified)	Autofluor counter 21463
Cc1ccc(C2=N/C(=C/N3CCOCC3)C(=O)O2)cc1	none
Cc1ccc(C)c(S(=O)(=O)N2CCCOC2CNC(=O)C(=O)NCc2ccc3c(c2)OCO3)c1 (stereo unspecified)	none
CCCCNC(=O)C1CCN(C(=O)C2CCN(S(=O)(=O)c3ccc(C)cc3)CC2)CC1	none
Cc1cc(=O)[nH]c(-c2cccnc2)n1	none
Oc1ccccc1C(=S)N1CCCCCC1	Autofluor counter 19817
CCOC(=O)c1cnc(Nc2nc3ccccc3o2)nc1CSc1nnc(C)s1	none
O=C(O)C1C(c2ccccc2)C(C(=O)Oc2ccccc2)C1c1ccccc1 (stereo unspecified)	Autofluor counter 24658
Cc1nc(N)nc(-c2ccccc2O)n1	Vc quorum ag 16.7
Cc1ccccc1-n1cc(CNC(=O)CCc2nnc(CCc3ccccc3)o2)cn1	none
O=C1C2C3C=CC(C2C(=O)N1c1cccc(O)c1)C1C2C(=O)N(c4cccc(O)c4)C(=O)C2C31 (stereo unspecified)	none
CCC1CCCCN1Cc1ccc(CNS(=O)(=O)c2ccc3c(c2)oc(=O)n3C)o1 (stereo unspecified)	Autofluor counter 22053
Cc1ccc(N2C(=O)C(O)(C(F)(F)F)C3=C2CC(C)(C)CC3=O)cc1 (stereo unspecified)	none
NC1=Nc2ccccc2Oc2ccccc21	BoNT A protease inconclusive, Autofluor counter 16347
COc1ccc(/C=C2\CC/C(=C\c3ccc(OC)c(OC)c3)C2=O)cc1OC	none
Cc1nn(CCOc2ccccc2)c(=O)n1-c1ccccc1	Autofluor counter 22975
CC(O)/C=C/c1ccc2ccccc2n1 (stereo unspecified)	Autofluor counter 17160
CCCn1c(SCC(=O)Nc2ccccc2C(=O)OC)nc2c1c(=O)n(C)c(=O)n2C	Autofluor counter 20496
CC(C)NC(=O)c1nc2ccccc2s1	Autofluor counter 19111
CCn1c(SCC#N)nc2c(c1=O)C1(CCCC1)Cc1ccccc1-2	Autofluor counter 24128
CCC(C)(C)NC(=O)CN(C(=O)CCC(=O)Nc1nccs1)c1ccc2c(c1)OCCO2	none
CC1CN(S(=O)(=O)N(C)C)CCN1S(=O)(=O)N(C)C (stereo unspecified)	Autofluor counter 19855
COc1ccc(/C=C(\C#N)C(=O)OCC(=O)NCc2ccco2)cc1	none
c1ccc(CNC2=NCCCC2)cc1	none
CC(C)Oc1ccc(C2c3c(oc4ccccc4c3=O)C(=O)N2CCCN2CCOCC2)cc1 (stereo unspecified)	BoNT A protease inconclusive, Autofluor counter 24300
Cc1ccc2cc(CN(CC3CCCO3)C(=O)C(C)C)c(=O)[nH]c2c1 (stereo unspecified)	Autofluor counter 23042
CC1CN1c1cc2c(c3c1ccn3C)C1CCC2C1 (stereo unspecified)	none (no result: Vc quorum ag)
COc1cccc(NS(=O)(=O)c2ccc(S(=O)(=O)N3CCCC3)cc2)c1	none
CC(O)c1cccc(N=Cc2ccc3ccccc3c2O)c1 (stereo unspecified)	BoNT-F LC inh inconclusive, Anthrax LF inh2 41.9
CC(=NCCCN(C)C)C1=C(O)c2ccccc2C1=O	Vc quorum ag 16.7
O=C(O)c1ncc(-c2ccccc2)cn1	Autofluor counter 17752
COc1cccc(C2=NO[C@@H]3C(=O)N(c4ccc5c(c4)OCCO5)C(=O)[C@H]23)c1OC	Autofluor counter 20829
CCOC(=O)Cn1nc(C)n(-c2ccccc2)c1=O	Autofluor counter 22724
O=C(NCCc1c[nH]c2ccccc12)C(=O)NCC1OCCCN1S(=O)(=O)c1cc(F)ccc1F (stereo unspecified)	none
CCOC(=O)c1nn(-c2ccc(Cl)cc2)c2nc(CC)c(C#N)c(=O)n12	Autofluor counter 16274
COc1ccc(-c2cn3ccccc3n2)cc1OC	Autofluor counter 20804
COc1cc2nc(NC(=O)c3ccccc3)[nH]c(=O)c2cc1OC	none
CC(OC(=O)CNC(=O)C12CC3CC(CC(C3)C1)C2)C(=O)Nc1ncc(Cl)cc1Cl (stereo unspecified)	Autofluor counter 18610
C[C@@H]1CCCCO[C@@H](CN(C)S(=O)(=O)c2ccc(F)cc2)[C@@H](C)CN([C@H](C)CO)C(=O)c2cc(NC(=O)c3ccccc3)ccc2O1	none
Cc1cc(N)ccc1NC(=O)CN1CCCC1	none
CCCc1cc(=O)n2[nH]c(C)nc2n1	Autofluor counter 24470
Nc1nnc(CC(=O)N/N=C/c2ccc(-c3ccc(F)cc3)o2)s1	BoNT-F LC inh 38.3, Anthrax LF inh2 inconclusive
COC(=O)c1ccccc1OP1(=O)COc2ccccc2OC1	BoNT A protease inconclusive, Autofluor counter 22712
COc1ccc(CNC(=O)COC(=O)CC2CC3CCC2C3)cc1OC (stereo unspecified)	none
COC(=O)C1=C(Nc2ccc(C)cc2)C=C(C)C(C(=O)OC)C1c1ccc(OC)cc1 (stereo unspecified)	none
CCOc1cc(CN2CCN(c3cccc(C(F)(F)F)c3)CC2)ccc1O	Autofluor counter 20233
